# Activity calls are given as the source filed them.
# How the values were obtained:
# [1] = test system: PRMT1 (protein arginine N-methyltransferase 1); experiment: small molecules binding arginine methyltransferase PRMT1 – biochemical, small-molecule microarray, 635 nm fluorescence, primary screen (AID 1088); conditions: higher = more signal;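 also: binding of Prmt1 protein to compounds spotted on small-molecule microarray slides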
# [2] = growth effects on S. cerevisiae YJM789 – YJM789 clinical isolate, OD600, 24 h, basal, primary screen (AID 1089); conditions: higher = more signal, called active from +8 up or from −8 down;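 also: growth of clinical yeast isolate S. cerevisiae YJM 789 seeded 1000 cells per well; test concentration not given here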
# [3] = S. pombe growth modifiers, basal conditions – strain 972, OD600, 24 h, no modulator, primary screen (AID 1090);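 also: basal condition with compound alone and no growth modifier present; test concentration not given here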; conditions: S. pombe 972 growth, higher = more signal, called active from +8 up or from −8 down
# [4] = budding yeast growth modifiers under rapamycin – strain BY4716, OD600, 96 h, primary screen (AID 1091); also: test concentration not given here; conditions: S. cerevisiae BY4716 + rapamycin, higher = more signal, called active from +8 up or from −8 down
# [5] = biological target: Torsin-1A-interacting protein 2 (Homo sapiens) (UniProt Q8NFQ8); experiment: small molecules binding lysate-expressed LULL1 – cell lysate, human LULL1 lysate, 635/667 nm fluorescence, primary screen (AID 1092); conditions: small-molecule microarray, hLULL1 lysate binding, 635 nm fluorescence; higher = more signal;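 also: probe is lysate of COS7 cells overexpressing human LULL1; score merges per-feature 667 nm fluorescence with signal-to-noise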
# [6] = optical density change of DRC41 E. coli – strain DRC41, OD650, 24 h, E. coli filamentation project, primary screen (AID 1093);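 also: MC1000 strain lacking acrAB efflux and sulA so SOS filamentation is blocked; test concentration not given here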; conditions: E. coli DRC41 growth, higher = more signal, called active from +8 up or from −8 down
# [7] = probe aLefty2 binding to arrayed compounds – biochemical, biotinylated probe, 635/667 nm fluorescence, primary screen (AID 1094); conditions: small-molecule microarray, higher = more signal;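 also: score merges spot fluorescence near 667 nm with spot signal-to-noise ratio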
# [8] = test system: Noggin (protein binding on small-molecule microarray); experiment: small molecules binding Noggin protein – biochemical, 635/667 nm fluorescence, primary screen (AID 1095); conditions: 635 nm fluorescence, higher = more signal;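 also: score merges 667 nm feature fluorescence with signal to noise over triplicate slides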
# [9] = biological target: Neurogenic locus notch homolog protein 3 (Homo sapiens) (UniProt Q9UM47); experiment: small molecules binding NOTCH3 protein – biochemical, 635/667 nm fluorescence, primary screen (AID 1096); conditions: small-molecule microarray, 635 nm fluorescence, higher = more signal
# [10] = probe aEGFR binding to arrayed compounds – biochemical, biotinylated probe, 635/667 nm fluorescence, primary screen (AID 1097); conditions: small-molecule microarray, higher = more signal;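 also: probe is a biotinylated anti-EGFR antibody binding compounds printed on slides; score combines fluorescence near 667 nm and signal to noise of each spot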
# [11] = test system: Plasmodium falciparum Sir2 (PF13_0152, Sir2A); experiment: Plasmodium falciparum Sir2A binding compounds – biochemical, small-molecule microarray, 635 nm fluorescence, primary screen (AID 1098); conditions: fluorescence 635 nm, higher = more signal;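 also: score merges spot fluorescence intensity with its signal-to-noise ratio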
# [12] = probe aDKK1 binding to arrayed compounds – biochemical, biotinylated probe, 635/667 nm fluorescence, primary screen (AID 1099); conditions: small-molecule microarray, higher = more signal;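 also: score merges 667nm spot fluorescence with signal to noise across triplicate slides; reference of the scale not given here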
# [13] = probe aCHRDL2 binding to arrayed compounds – biochemical, biotinylated probe, 635/667 nm fluorescence, primary screen (AID 1100); conditions: small-molecule microarray, higher = more signal
# [14] = change in splice reporter luminescence, either direction, cell-based, HEK293, spliceosome inhibition project, primary screen (AID 1101); conditions: HEK293 splicing luciferase reporter, 24 h, higher = more signal, called active from +8 up or from −8 down;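 also: HEK293 cells carrying a splicing-competent luciferase reporter gene; test concentration not given here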
# [15] = biological target: Fibroblast growth factor 10 (Homo sapiens) (UniProt O15520); experiment: compounds binding fibroblast growth factor 10 – biochemical, small-molecule microarray, 635 nm fluorescence, primary screen (AID 1102); conditions: FGF10 binding, fluorescence 635 nm, higher = more signal
# [16] = test system: glycogen synthase kinase-3 (GSK3A per assay name; protocol says GSK3B); experiment: compounds binding glycogen synthase kinase-3 – biochemical, small-molecule microarray, 635 nm fluorescence, GSK3A, primary screen (AID 1103); conditions: fluorescence 635 nm, higher = more signal; also: the record names both GSK3A and GSK3B
# [17] = biological target: Epidermal growth factor receptor (Homo sapiens) (UniProt P00533); experiment: compounds binding epidermal growth factor receptor – biochemical, small-molecule microarray, 635 nm fluorescence, primary screen (AID 1104); conditions: EGFR binding, higher = more signal;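 also: score merges 667 nm emission intensity with spot signal to noise over triplicate slides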
# [18] = biological target: Follistatin-related protein 3 (Homo sapiens) (UniProt O95633); experiment: compounds binding follistatin-related protein 3 – biochemical, small-molecule microarray, 635 nm fluorescence, primary screen (AID 1105); conditions: FSTL3 binding, higher = more signal;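 also: score merges emission near 667 nm and signal to noise per printed spot across three slides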
# [19] = biological target: Dickkopf-related protein 1 (Homo sapiens) (UniProt O94907); experiment: small molecules binding DKK1 protein – biochemical, small-molecule microarray, 635 nm fluorescence scan, primary screen (AID 1106); conditions: higher = more signal;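 also: score merges emission near 667 nm with signal to noise over three replicate slides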
# [20] = test system: Inhibin beta A chain (activin A); experiment: small molecules binding activin A – biochemical, small-molecule microarray, 635 nm fluorescence scan, primary screen (AID 1107); conditions: INHBA, higher = more signal;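 also: mouse activin A protein probed at 4.33 µg/mL on printed slides; score merges bound-protein fluorescence near 667 nm with spot signal-to-noise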
# Chain of Neurogenic locus notch homolog protein 3 (Homo sapiens) (Q9UM47 whole entry, looked up): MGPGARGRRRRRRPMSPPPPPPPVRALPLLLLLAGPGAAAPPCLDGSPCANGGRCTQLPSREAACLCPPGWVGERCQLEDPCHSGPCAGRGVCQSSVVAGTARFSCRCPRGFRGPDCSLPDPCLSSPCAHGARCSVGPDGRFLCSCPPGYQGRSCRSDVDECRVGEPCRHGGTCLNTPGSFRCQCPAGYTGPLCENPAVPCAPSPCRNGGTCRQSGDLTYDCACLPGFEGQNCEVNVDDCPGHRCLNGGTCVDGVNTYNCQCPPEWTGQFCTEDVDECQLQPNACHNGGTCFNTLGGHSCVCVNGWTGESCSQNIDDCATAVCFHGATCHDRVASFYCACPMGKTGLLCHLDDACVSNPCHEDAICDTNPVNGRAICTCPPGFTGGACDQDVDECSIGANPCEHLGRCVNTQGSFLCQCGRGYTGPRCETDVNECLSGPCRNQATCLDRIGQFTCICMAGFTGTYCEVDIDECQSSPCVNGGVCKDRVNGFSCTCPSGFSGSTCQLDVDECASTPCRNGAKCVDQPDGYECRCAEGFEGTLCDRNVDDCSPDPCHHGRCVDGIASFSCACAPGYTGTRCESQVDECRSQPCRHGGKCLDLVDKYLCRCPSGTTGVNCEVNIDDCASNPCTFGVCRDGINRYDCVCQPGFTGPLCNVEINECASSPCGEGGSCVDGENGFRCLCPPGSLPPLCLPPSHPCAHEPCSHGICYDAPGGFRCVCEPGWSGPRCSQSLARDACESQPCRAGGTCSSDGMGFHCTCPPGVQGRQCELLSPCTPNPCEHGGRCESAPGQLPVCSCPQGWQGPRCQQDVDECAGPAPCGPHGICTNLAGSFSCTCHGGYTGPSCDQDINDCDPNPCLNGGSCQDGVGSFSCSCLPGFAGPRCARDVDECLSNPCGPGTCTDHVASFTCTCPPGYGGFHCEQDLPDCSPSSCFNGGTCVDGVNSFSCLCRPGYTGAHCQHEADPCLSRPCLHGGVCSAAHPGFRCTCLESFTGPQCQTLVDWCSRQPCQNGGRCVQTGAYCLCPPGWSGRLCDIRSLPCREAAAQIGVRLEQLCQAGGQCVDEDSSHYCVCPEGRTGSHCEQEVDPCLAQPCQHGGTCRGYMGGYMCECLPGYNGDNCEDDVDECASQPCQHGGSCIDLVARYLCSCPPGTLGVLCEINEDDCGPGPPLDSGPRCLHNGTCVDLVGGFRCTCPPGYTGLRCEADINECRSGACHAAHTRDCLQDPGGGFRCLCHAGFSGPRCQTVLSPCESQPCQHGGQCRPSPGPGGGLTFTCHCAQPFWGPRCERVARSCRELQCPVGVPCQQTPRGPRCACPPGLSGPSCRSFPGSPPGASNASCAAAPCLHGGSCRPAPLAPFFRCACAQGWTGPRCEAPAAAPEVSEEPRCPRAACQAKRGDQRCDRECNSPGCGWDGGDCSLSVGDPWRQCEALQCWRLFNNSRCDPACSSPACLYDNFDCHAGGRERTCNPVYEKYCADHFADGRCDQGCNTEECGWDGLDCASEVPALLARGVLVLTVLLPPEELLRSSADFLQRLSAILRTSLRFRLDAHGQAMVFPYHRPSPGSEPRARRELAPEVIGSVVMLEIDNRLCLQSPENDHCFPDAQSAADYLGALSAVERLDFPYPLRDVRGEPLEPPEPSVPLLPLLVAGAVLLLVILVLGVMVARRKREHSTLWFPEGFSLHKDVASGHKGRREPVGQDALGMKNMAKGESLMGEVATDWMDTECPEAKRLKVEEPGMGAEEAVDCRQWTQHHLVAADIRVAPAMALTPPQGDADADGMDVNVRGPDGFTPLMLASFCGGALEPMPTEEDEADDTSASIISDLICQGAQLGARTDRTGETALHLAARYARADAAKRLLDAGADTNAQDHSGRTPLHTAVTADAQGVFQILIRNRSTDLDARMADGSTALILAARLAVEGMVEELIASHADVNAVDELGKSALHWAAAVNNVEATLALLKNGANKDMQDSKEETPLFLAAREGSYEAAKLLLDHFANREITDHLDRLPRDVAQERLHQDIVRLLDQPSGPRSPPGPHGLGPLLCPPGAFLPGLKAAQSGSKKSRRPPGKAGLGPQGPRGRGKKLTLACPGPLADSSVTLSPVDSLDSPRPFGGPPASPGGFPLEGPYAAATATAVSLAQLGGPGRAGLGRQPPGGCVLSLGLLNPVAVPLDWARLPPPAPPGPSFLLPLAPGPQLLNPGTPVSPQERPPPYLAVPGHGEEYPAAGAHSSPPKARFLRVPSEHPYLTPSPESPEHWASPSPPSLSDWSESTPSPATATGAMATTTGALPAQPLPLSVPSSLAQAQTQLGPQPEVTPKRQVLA
# Chain of Dickkopf-related protein 1 (Homo sapiens) (O94907 whole entry, looked up): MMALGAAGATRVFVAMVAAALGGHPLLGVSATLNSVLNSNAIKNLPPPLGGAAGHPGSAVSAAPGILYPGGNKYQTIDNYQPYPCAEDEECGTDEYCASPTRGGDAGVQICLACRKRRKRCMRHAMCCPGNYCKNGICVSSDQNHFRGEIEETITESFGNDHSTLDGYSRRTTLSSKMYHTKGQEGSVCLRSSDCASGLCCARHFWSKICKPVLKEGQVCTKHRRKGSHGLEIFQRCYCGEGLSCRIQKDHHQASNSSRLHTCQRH
# Chain of Epidermal growth factor receptor (Homo sapiens) (P00533 whole entry, looked up): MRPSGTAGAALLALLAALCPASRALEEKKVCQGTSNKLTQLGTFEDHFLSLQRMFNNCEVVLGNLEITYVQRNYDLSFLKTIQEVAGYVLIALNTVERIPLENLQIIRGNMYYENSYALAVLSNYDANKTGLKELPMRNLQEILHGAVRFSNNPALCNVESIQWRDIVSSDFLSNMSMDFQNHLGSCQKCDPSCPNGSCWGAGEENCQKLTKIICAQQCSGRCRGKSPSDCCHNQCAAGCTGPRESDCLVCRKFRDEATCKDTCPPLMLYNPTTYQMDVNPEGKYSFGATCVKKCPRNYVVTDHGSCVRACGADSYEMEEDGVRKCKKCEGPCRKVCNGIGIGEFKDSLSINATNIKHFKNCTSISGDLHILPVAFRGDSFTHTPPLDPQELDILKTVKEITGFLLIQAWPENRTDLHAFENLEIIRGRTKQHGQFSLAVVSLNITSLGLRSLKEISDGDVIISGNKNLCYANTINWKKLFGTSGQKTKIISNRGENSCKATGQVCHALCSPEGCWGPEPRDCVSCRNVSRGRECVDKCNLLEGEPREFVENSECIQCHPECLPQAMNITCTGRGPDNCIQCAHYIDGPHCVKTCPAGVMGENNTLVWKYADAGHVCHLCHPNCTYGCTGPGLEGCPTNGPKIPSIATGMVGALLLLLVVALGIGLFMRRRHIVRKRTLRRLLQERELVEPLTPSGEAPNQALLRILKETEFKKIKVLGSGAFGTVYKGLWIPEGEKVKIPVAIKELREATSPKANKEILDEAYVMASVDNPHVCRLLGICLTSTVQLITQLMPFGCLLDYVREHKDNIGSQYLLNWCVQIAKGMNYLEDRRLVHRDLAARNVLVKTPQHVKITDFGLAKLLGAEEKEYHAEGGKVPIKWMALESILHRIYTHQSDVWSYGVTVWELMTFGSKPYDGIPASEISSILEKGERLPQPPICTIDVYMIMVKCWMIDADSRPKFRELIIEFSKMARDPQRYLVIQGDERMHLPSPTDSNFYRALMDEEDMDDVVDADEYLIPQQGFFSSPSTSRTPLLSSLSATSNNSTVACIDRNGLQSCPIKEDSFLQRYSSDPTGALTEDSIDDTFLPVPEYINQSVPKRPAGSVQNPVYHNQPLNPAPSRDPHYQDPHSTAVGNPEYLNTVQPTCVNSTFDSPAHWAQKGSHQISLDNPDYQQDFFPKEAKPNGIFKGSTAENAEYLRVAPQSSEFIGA
# Chain of Torsin-1A-interacting protein 2 (Homo sapiens) (Q8NFQ8 whole entry, looked up): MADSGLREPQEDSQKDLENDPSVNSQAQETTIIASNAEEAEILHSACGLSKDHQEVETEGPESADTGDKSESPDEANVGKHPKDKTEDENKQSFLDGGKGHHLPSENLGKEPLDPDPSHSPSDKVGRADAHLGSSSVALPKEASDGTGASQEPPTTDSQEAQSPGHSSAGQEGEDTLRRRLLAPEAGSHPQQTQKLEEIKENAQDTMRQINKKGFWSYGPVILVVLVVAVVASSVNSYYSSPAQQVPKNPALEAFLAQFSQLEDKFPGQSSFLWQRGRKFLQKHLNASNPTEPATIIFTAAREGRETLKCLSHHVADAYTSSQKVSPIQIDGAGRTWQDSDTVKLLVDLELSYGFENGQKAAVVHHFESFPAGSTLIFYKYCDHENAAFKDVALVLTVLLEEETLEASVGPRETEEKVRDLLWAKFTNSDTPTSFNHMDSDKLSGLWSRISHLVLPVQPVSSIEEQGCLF
# Chain of Fibroblast growth factor 10 (Homo sapiens) (O15520 whole entry, looked up): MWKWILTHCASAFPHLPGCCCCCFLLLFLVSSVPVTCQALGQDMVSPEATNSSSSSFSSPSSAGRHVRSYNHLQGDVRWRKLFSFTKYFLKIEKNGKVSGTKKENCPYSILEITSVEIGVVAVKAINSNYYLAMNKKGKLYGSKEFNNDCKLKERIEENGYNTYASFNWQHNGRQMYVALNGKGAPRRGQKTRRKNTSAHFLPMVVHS
# Chain of Follistatin-related protein 3 (Homo sapiens) (O95633 whole entry, looked up): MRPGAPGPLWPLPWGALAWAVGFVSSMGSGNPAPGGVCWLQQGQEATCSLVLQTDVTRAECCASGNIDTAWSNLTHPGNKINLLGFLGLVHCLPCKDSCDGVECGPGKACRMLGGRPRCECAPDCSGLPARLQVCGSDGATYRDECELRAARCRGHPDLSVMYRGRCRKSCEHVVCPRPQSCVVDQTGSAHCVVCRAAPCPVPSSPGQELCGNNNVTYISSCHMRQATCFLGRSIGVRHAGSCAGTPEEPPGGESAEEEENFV
Compound,composite z-score [1],z-score [2],z-score [3],z-score [4],composite z-score [5],z-score [6],composite z-score [7],composite z-score [8],composite z-score [9],composite z-score [10],composite z-score [11],composite z-score [12],composite z-score [13],z-score [14],composite z-score [15],composite z-score [16],composite z-score [17],composite z-score [18],composite z-score [19],composite z-score [20]
CO[C@H]1O[C@H](CO)[C@@H](OC(=O)Nc2ccccc2-c2ccccc2)[C@H](OC(=O)Nc2ccccc2)[C@H]1OC(=O)Nc1ccccc1,1.54,1.81 (inactive),1.21 (inactive),5.33 (inactive),3.12,0.517 (inactive),0.208,1.2,1.1,0.0903,1.43,0.821,0.886,-0.299 (inactive),1.45,1.33,0.41,1.41,0.993,0.352
CCCCC(=C=CC[C@H](O)c1ccc(CO)o1)CCO,1.49,0.978 (inactive),-1.17 (inactive),-0.0978 (inactive),1.59,-0.14 (inactive),-0.258,1.31,0.683,-0.0041,1.17,-0.0027,-0.485,0.263 (inactive),0.738,0.514,-0.0244,0.484,-0.0878,0.839
O=C1[C@H]2C=C(I)[C@H](C[C@@H]2OCCCCCCO)[C@@]12CO2,-0.134,-1.5 (inactive),-2.19 (inactive),-0.384 (inactive),-0.505,-1.05 (inactive),-0.121,0.263,1.13,-0.133,0.525,-0.261,0.191,0.0312 (inactive),0.281,-0.454,0.677,1.39,1.15,1.43
CN1C(=O)C2C(C1=O)C1C=C(CCCO)C2C(C2CC2)N1Cc1cccc(OC(F)(F)F)c1 (stereo not given),1.34,-1.07 (inactive),-1.58 (inactive),-1.15 (inactive),3.17,0.179 (inactive),-0.224,-0.0767,0.203,-0.144,1.79,-0.656,0.512,-0.511 (inactive),-0.268,0.393,-0.783,0.0703,-0.521,0.722
NC(=O)N1C(=O)C2C(C1=O)C1C=C(CCCO)C2C(c2ccc(CN3CCCC3)cc2)N1Cc1sc2ccccc2c1Cl (stereo not given),0.634,-0.75 (inactive),-0.399 (inactive),-1.27 (inactive),1.97,0.465 (inactive),-0.208,-0.275,-0.348,-0.112,0.0883,-0.291,0.233,-0.497 (inactive),0.528,-0.42,-0.243,-0.744,-0.29,-0.0473

# Reference: PubChem BioAssay
